Out of some 5,500 compounds screened, about 2,000 (36%) were called active. Another 18% or so got no clear call; they are omitted. No stated cut-off is given here; in the data, active means normalized growth mostly below about 0.91 (no sharp cut-off); inconclusive means no clear call, values can overlap the other calls; inactive means mostly above about 0.92. Some of the results follow.
Assay: chemical genetic growth profiling, strain panel (AID 1159580);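 further: tested at 20 µM; growth read once vehicle control cultures reached saturation at 30 °C; 1 = growth at the plate median or of vehicle wells; lower values mean less growth of the strain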
Details: S. cerevisiae deletion strains, growth OD

Measured: normalized growth

N#Cc1c(N)sc2c1CCCCC2
inactive: locus YAL013W, strain DEP1, active compounds read low 0.959 | locus YBR229C, strain ROT2, active compounds read low 0.951 | locus YCL061C, strain MRC1, active compounds read low 0.945 | locus YDL101C, strain DUN1, active compounds read low 0.971 | locus YDR150W, strain NUM1, active compounds read low 1.02 | locus YGR078C, strain PAC10, active compounds read low 0.961 | locus YHR087W, strain rtc3, active compounds read low 0.975 | locus YJL187C, strain SWE1, active compounds read low 0.963 | locus YJR043C, strain POL32, active compounds read low 0.992 | locus YJR075W, strain HOC1, active compounds read low 0.945 | locus YLR039C, strain RIC1, active compounds read low 0.96 | locus YLR058C, strain SHM2 (second series), active compounds read low 0.956 | locus YLR262C, strain YPT6, active compounds read low 0.955 | locus YML094W, strain GIM5, active compounds read low 0.878 | locus YMR219W, strain ESC1, active compounds read low 0.95 | locus YMR263W, strain SAP30, active compounds read low 0.984 | locus YNL153C, strain GIM3, active compounds read low 0.953 | locus YNL298W, strain CLA4 (second series), active compounds read low 0.944 | locus YNL322C, strain KRE1, active compounds read low 0.964 | locus YNR030W, strain Alg12, active compounds read low 0.895 | locus YPL055C, strain LGE1, active compounds read low 0.97
active: locus YEL061C, strain CIN8, active compounds read low 0.903 | locus YHR030C, strain SLT2, active compounds read low 0.616 | locus YKL190W, strain CNB1, active compounds read low 0.927 | locus YLR085C, strain ARP6, active compounds read low 0.714 | locus YMR307W, strain GAS1, active compounds read low 0.662 | locus YPL241C, strain CIN2, active compounds read low 0.846 | locus YPR135W, strain CTF4, active compounds read low 0.498
